Assay outcomes as filed in PubChem BioAssay.
The list is not random: actives were taken first. Their share in the collection is about 8.3%.
HCV inh = blocks hepatitis C virus | Huh7.5.1 HCVcc-Cre infection, luciferase reporter, 44 h | Potency, µM (doses to about 41.8 µM), for inactives: at the top dose activity change, negative = inhibition, usual class: inhibitors | hit rate 3.4% among 340,000; note: potency is the fitted concentration of half-maximal effect
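Cells seeded at 1,000/well and cultured 4 h, then compounds added followed by HCVcc-Cre virus (~0.5 moi). After 44 h further culture, luciferase substrate was added, plates held 15 min at room temperature, and luminescence read for 15 sec.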
Marburg entry inh = inhibitors of Marburg virus binding or cell entry; Potency, µM (top dose mostly 37.8 µM), for inactives: top-dose activity change, negative = inhibition, most hits filed as inhibitors; Marburg virus pseudotyped entry inhibition, cell reporter; hit rate 1.8% among 300,000; calls by dose curve; tested in HEK293 cells; note: potency is the fitted concentration of half-maximal effect
HCMV antiviral = human cytomegalovirus inhibition. HFF cells, HCMV-luciferase reporter, 72 h; active compounds read low. activity change, negative = inhibition, % at 57.5 µM. hit rate 4.5% among 410,000. AID 1259415; in the data active = activity change below about -60%; inconclusive = no clear call, values can overlap the other calls; inactive = above about -39%
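Luciferase read-out from HCMV-luciferase-infected HFFs (MOI 1 PFU/cell) 72 h post infection at 37C; compounds added after 16 h cell attachment; activity normalized between buffer-only basal and Salinomycin (10uM) inhibitor controls.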
FBPA Giardia inh = inhibitors of Giardia lamblia fructose-1,6-bisphosphate aldolase; A8B2U2; purified Giardia FBPA; Potency, µM (doses to about 59.6 µM), for the others: top-dose activity, negative = inhibition, usual class: inhibitors; hit rate 0.71% among 290,000; AID 2451; note: potency is the fitted concentration of half-maximal effect; nearly all actives have a fitted effect of over 55% in size
Target sequence (A8B2U2 whole entry, looked up): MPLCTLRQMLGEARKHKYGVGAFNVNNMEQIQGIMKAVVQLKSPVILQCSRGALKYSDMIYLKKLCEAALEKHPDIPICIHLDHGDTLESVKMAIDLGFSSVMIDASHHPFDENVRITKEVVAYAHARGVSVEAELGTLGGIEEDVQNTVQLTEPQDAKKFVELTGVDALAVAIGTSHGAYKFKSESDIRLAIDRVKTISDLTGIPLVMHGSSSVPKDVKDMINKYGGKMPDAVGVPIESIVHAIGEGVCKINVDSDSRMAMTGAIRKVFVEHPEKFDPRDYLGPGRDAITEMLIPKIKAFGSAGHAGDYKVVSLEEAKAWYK
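40 nM FBPA preincubated 10 min at RT with compound (up to 57.5 uM final), then substrate plus GAPDH/TPI/NAD/arsenate coupling and diaphorase/resazurin added. Fluorescence read after 20 min at RT, 525/598 nm.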
LASV entry inh = Lassa virus entry inhibition | Lassa virus pseudotype entry inhibition, cell reporter | Potency, µM (highest dose often 37.9 µM), for inactives: top-dose activity change, negative = inhibition, actives largely listed as inhibitors | hit rate 1.2% among 300,000 | AID 540256; calls by dose curve; tested in HEK293 cells; note: potency is the fitted concentration of half-maximal effect; nearly all actives have a fitted effect of over 50% in size
FMDV antiviral = foot and mouth disease virus antiviral activity | FMDV antiviral cell-based qHTS | Potency, µM (series often up to 57.9 µM), for the others: at the highest dose activity change, negative = inhibition, most hits filed as inhibitors | hit rate 1.2% among 410,000 | AID 1159524; calls by dose curve; tested in HEK293T cells; note: read-out not given here; potency is the fitted concentration of half-maximal effect; nearly all actives have a fitted effect of over 45% in size
An asterisk follows results filed as active; u = inconclusive; x = not tested or not shown; + = active, no number; [ ] = remark or other dose. Unless noted, calls come from the whole dose curve; as a rule, active = well fitted curve in the direction sought with a large enough effect; inconclusive = small, poorly fitted or top-dose-only effect, or another doubt; inactive = no such curve, though single readings can be large; an effect the other way counts as inactive or inconclusive. % is set by controls: 0 for no effect and ±100 for the full control effect.

SMILES	HCV inh	Marburg entry inh	HCMV antiviral	FBPA Giardia inh	LASV entry inh	FMDV antiviral
N#CCOc1nc(N2CCCC2)nc(N2CCCC2)n1	u	3%	-24	3%	-13%	4%
COc1ccc(C(=O)CN2CCN(c3ccc(F)cc3)CC2)cc1OC	-10%	0%	u	-12%	25%	-9%
O=C(Nc1ccccc1SCC1CSc2nc3ccccc3c(=O)n21)c1ccccc1 (centres undefined)	1%	u	-70*	0%	u	-9%
COc1coc(C(O)CN)cc1=O (centres undefined)	6%	-1%[46.1 µM]	-32	-16%	0%	18%
CC(C)CN1CCNC(=O)C1CC(=O)NCCc1ccc(C(F)(F)F)cc1 (centres undefined)	-6%	-10%[46.1 µM]	-101*	-11%	-9%[46.1 µM]	8%
CCCCCOc1ccc(Cn2ccnc2)cc1[N+](=O)[O-]	11µM*	-14%	u	6%	6%	-10%
CCCOC(=O)c1ccc(OCC(O)CN2CCN(C(=O)c3ccccc3)CC2)cc1 (centres undefined)	-18%	0%[46.1 µM]	-1	-2%	u	0%
Cc1nn(CCC(=O)NCCc2ccccc2Cl)c(=O)c2nn(-c3ccccc3)c(C)c12	-30%	x	-62*	x	x	-14%
COc1cccc(-c2nc3cc(SC)ccc3cc2CN(C(=O)c2csc(C)n2)C2CC2)c1	x	x	x	x	x	28µM*
OC[C@@H]1O[C@@H](Oc2ccc(O)cc2)[C@H](O)[C@@H](O)[C@@H]1O	x	x	x	3%	x	x
Cc1oc2c(O)c(O)ccc2c(=O)c1-c1ccc(Cl)cc1	5%	u	-5	u	2%[46.1 µM]	-14%
N#Cc1ccccc1	33%	x	5	x	x	-22%
O=Cc1ccc([B-](F)(F)F)o1	x	x	5	x	x	x
CC(C)c1ccc(NC(=S)NC2CCN(Cc3ccccc3)CC2)cc1	u	u	-27	3%	18µM*	-7%
COc1ccc(C(=O)NC(=S)Nc2ccccc2N2CCOCC2)cc1Br	16µM*	u	-11	-3%	u	0%
O=C(Nc1ccccc1SCC1CSc2nc3ccccc3c(=O)n21)c1ccccc1Cl (centres undefined)	3%	u	u	-3%	u	-2%
CCOC(=O)c1c(C)[nH]c2ccc3c(c12)CN1CCc2cc(OC)ccc2[C@@H]1O3	x	x	x	0%	x	u
CN1CCN(Cc2ccc(-c3ccc(Cl)cc3)o2)CC1	14µM*	u	-9	-6%	1%	16%
CCn1ncc(C2=NOC(C(=O)NCc3ccccc3)C2)c1C (centres undefined)	-20%	u	-60*	1%	-22%	-25%
O=C(NCc1ccccc1F)c1cccc(NC(=O)N2CCSc3ncccc32)c1	x	x	+	x	1%[46.1 µM]	-26%
O=c1oc2ccccc2cc1-c1csc(Cc2nc(-c3ccc(Cl)cc3)cs2)n1	u	u	-96*	3%	u	u
CN(CC(=O)Nc1ccc(OC(F)(F)F)cc1)C(=O)c1ccc(N2CCCC2=O)cc1	4.5µM*	x	-70*	x	x	u
Cc1ccc(-c2c3c(nc4sc(C(N)=O)c(N)c24)CCCC3)o1	-15%	-2%	-24	-19%	-19%	u
O=C(Nc1sc2c(c1C(=O)O)CCCC2)c1cccc(Cl)c1	-2%	x	28	-25%	x	18%
O=c1oc2ccccc2cc1-c1csc(Nc2nc3c(F)cccc3s2)n1	13µM*	u	-28	-2%	u	7.1µM*
SMILES	HCV inh	Marburg entry inh	HCMV antiviral	FBPA Giardia inh	LASV entry inh	FMDV antiviral
COC(=O)c1c(NC(=O)c2ccccc2N(C)S(=O)(=O)c2ccccc2)sc2c1CCCC2	u	4.5µM*	u	0%	u	10%
CC(C)(C)c1ccc(Cn2cnc(-c3ccc([N+](=O)[O-])cc3)c2)cc1	u	u	56	-15%	8.9µM*	12%
CCC(=O)N1CCc2cc(S(=O)(=O)NCCC(=O)Nc3cc(C)ccc3OC)ccc21	x	4%[46.1 µM]	3	x	13%[46.1 µM]	-5%
COCCCNC(=O)NC(CCC(C)C)c1c(-n2cccc2)sc2c1CCN(C)C2 (centres undefined)	x	x	11	x	-5%[46.1 µM]	-12%
c1ccc(CCCN2CCN(CCOC(c3ccccc3)c3ccccc3)CC2)cc1	7.9µM*	14µM*	-66*	-1%	16µM*	u
Cc1cc(C)n(CCc2nc(-c3ccco3)cs2)n1	-2%	12%	-105*	u	-11%	1%
c1ccc(-c2nn[nH]n2)cc1	5%	1%	6	-3%	9%	-4%
COc1ccc2cc1Oc1ccc(cc1)C[C@H]1c3c(cc4c(c3Oc3cc5c(cc3OC)CCN(C)[C@@H]5C2)OCO4)CCN1C	14µM*	x	-38	-1%	x	u
CN(C(=O)CSc1nc(-c2ccccc2)c(-c2ccccc2)o1)C1CCS(=O)(=O)C1 (centres undefined)	u	-15%	-64*	-4%	-13%	-28%
CCCS(=O)(=O)c1nc(S(=O)(=O)c2ccc(C)cc2)c(N(C)Cc2ccccc2)s1	x	u	u	x	-20%[46.1 µM]	-7%
CCCc1nnc(NC(=O)Cc2coc3ccc(C)cc23)s1	x	u	2	x	1%[46.1 µM]	-17%
CCC(Oc1ccccc1F)C(=O)N1CCC(c2nc3ccccc3s2)CC1 (centres undefined)	x	u	-27	x	-4%[46.1 µM]	25µM*
CCN1C(=O)[C@H]2[C@@H](c3ccc(OC)cc3)N3C(=O)CN(CC4CC4)C(=O)[C@@]3(C)[C@H]2C1=O	10µM*	x	-12	4%	x	-8%
CC(=O)Oc1ccc(OC(C)=O)c(SCCCCCN2CCOCC2)c1	11µM*	16µM*	u	u	u	u
CC1=C2C(=COC(C)C2C)C(=O)C(C(=O)O)=C1O (centres undefined)	x	x	x	u	x	-14%
CCNc1nc(NCC)n2c(SC(C(=O)Nc3cc(C)ccc3C)c3ccccc3)nnc2n1 (centres undefined)	u	2%	23	1%	-6%	u
CCCNC(=O)c1ccc(-c2nc3ccccc3s2)s1	u	3.5µM*	-30	1%	u	-69%
COc1ccc(N2CC(O)=C(c3nc(-c4ccc(Br)cc4)cs3)C2=N)cc1	11%	x	-67*	4%	x	5%
CN1CCN(c2ncc3nc(-c4ccccc4)c(=O)n(-c4ccccc4)c3n2)CC1	x	x	x	-6%	x	-12%
C=CCN1C(=O)/C(=C\c2ccco2)C(C(=O)OC)=C1C	u	1%	32	-13%	3%	-4%
COc1ccc(C(=O)NCCCn2ccnc2)cc1[N+](=O)[O-]	9%	x	-23	-1%	x	8%
Cc1ccc(S(=O)(=O)N(CC(=O)N2CCC(C)CC2)Cc2ccccc2F)cc1	0%	u	-63*	u	u	14%
CCN(CC)S(=O)(=O)c1nnc(NC(=O)COc2cccc(C)c2)s1	x	x	19	x	-3%[46.1 µM]	-3%
